Laboratory results as given in the supplement of paper PMC10849652.
The full data set covers some 8,800 targets. This sample favours those with a hit. About 0.5% of all pairs of compound and target were hits. A number with no mark means an inactive call.

Experiments:
Experiment in all cases: log2 fold change, soluble protein after heating vs DMSO (PISA); higher = thermal stabilisation; K562 lysate, 10 uM; active = over 0.2 and 3.5 SD of the protein, either way, in both replicates (recomputed)
[1] = compound: C1=CC=C(C=C1)[C@H](COC2=CC3=C(C=C2)NC(=O)N3)NC(=O)C4=CC=CN(C4=O)CC5=CC(=C(C=C5)F)F
How it was run: (§1)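 A 30 min treatment with 10 μM compound was applied to crude K562 extract at 1 mg/mL protein in PBS pH 7.4 with 1 mM MgCl2. Heating for 3 min spanned 48°C-58°C, after which aliquots were pooled, adjusted to 0.5% NP-40 at 4°C and spun at 21,000xg for 90 min. TMTpro 16plex LC-MS/MS of the supernatant, with channel sums equalised, gave values recorded as log-two fold change in thermal stability against solvent controls, from duplicates.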

[2] = compound: CC1=C(SC2=C1C(=N[C@H](C3=NN=C(N32)C)CC(=O)N)C4=CC=C(C=C4)Cl)C
How it was run: as §1

[3] = compound: CC1=C2C(=CC=C1)N=C(N(C2=O)C3=CC=CC=C3C)CN4C=NC5=C(N=CN=C54)N
How it was run: as §1

[4] = compound: Cc1sc2c(c1C)C(c1ccc(Cl)cc1)=N[C@@H](CC(=O)OC(C)(C)C)c1nnc(C)n1-2
How it was run: as §1

[5] = compound: c1ccc([C@@H]2C[C@H]2NC2CCNCC2)cc1
How it was run: as §1

Chain of UniProt Q14703 (Q14703 whole entry, looked up): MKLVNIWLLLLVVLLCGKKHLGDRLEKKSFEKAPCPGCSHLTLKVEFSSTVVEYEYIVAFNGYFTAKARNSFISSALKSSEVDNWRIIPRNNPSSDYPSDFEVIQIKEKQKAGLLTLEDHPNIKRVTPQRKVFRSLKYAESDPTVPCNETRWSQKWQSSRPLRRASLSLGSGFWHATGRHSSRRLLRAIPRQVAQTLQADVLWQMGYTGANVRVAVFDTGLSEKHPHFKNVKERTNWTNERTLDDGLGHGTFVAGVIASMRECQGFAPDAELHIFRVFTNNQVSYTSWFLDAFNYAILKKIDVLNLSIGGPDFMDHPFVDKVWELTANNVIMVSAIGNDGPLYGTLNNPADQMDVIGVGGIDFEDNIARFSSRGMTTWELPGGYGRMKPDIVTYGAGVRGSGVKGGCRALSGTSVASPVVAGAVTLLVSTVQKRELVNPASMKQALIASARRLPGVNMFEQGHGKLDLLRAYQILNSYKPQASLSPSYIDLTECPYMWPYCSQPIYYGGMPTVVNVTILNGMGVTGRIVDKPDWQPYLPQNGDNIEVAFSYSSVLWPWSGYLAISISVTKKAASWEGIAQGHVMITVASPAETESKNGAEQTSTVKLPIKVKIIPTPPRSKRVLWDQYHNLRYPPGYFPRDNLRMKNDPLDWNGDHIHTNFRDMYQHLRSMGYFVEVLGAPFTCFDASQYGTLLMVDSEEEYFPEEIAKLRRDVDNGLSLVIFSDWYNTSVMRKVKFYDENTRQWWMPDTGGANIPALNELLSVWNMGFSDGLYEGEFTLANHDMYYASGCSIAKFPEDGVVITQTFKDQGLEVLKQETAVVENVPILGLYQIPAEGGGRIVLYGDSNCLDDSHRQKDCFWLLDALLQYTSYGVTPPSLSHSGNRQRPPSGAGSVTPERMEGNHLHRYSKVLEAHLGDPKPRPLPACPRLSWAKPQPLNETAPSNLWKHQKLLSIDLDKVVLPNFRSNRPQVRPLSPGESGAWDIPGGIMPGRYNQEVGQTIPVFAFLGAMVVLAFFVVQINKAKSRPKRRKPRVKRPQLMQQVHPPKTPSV
Chain of UniProt Q1ED39 (Q1ED39 whole entry, looked up): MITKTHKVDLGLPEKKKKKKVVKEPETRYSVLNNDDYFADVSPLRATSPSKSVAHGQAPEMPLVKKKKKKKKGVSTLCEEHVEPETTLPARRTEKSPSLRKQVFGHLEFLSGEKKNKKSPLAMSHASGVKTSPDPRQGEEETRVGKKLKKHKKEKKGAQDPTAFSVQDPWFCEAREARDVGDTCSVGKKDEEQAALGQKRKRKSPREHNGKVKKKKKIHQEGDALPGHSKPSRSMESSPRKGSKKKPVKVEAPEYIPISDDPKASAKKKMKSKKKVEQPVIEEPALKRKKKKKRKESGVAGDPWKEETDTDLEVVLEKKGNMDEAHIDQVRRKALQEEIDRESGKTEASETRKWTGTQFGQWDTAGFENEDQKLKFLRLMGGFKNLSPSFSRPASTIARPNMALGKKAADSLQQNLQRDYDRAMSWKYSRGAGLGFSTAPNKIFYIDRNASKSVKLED
Chain of UniProt P53667 (P53667 whole entry, looked up): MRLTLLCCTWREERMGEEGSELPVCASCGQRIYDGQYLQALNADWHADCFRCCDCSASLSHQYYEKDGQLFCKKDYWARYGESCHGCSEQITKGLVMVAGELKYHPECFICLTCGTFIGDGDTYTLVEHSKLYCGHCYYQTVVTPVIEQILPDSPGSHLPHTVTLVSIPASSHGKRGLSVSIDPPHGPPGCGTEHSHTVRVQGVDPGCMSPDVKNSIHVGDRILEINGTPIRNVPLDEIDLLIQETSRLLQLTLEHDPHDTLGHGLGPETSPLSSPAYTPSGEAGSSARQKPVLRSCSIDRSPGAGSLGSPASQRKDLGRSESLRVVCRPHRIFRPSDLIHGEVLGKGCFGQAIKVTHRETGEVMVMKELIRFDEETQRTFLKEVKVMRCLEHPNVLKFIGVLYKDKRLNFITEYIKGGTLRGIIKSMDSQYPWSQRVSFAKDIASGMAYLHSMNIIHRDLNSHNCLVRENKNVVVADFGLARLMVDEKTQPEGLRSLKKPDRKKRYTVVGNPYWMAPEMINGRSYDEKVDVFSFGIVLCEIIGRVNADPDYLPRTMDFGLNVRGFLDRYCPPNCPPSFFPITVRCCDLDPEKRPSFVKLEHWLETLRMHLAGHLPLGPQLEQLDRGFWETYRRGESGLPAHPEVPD
Chain of UniProt P45984 (P45984 whole entry, looked up): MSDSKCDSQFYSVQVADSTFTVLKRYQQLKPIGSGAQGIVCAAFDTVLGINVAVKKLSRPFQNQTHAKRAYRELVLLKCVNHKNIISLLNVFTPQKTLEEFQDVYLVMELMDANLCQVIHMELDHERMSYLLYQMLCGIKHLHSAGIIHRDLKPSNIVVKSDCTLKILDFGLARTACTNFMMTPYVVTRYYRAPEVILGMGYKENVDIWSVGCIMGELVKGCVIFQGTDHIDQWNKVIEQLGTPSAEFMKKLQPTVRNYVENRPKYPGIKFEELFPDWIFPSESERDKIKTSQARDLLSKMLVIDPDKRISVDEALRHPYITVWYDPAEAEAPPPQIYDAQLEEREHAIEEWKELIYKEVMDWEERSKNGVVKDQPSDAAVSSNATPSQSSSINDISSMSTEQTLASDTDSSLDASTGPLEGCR
Chain of UniProt Q8IVT5 (Q8IVT5 whole entry, looked up): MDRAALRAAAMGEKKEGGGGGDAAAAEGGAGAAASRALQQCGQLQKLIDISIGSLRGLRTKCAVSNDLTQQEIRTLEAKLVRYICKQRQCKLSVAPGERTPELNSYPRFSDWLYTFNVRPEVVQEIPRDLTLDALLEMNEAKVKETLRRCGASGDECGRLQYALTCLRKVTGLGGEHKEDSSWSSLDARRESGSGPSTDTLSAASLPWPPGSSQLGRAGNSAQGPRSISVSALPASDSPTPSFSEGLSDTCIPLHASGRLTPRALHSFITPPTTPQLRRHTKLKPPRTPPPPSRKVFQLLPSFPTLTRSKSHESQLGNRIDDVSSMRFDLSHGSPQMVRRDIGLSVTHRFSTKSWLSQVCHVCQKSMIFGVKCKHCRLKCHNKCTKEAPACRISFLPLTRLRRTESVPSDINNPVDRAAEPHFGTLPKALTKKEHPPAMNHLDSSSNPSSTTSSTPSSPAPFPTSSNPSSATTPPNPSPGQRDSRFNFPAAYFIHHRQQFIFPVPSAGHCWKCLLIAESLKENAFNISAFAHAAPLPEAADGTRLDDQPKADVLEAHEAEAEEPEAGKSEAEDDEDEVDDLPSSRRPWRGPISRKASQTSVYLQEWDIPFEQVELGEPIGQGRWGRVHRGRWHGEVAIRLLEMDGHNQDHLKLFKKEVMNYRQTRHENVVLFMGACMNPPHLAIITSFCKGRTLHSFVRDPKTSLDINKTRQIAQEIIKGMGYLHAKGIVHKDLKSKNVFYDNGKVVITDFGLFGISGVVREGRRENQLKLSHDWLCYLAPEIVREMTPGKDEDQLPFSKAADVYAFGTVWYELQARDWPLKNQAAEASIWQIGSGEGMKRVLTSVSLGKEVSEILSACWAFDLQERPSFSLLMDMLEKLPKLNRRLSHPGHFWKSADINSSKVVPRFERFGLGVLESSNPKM
Chain of UniProt Q9Y250 (Q9Y250 whole entry, looked up): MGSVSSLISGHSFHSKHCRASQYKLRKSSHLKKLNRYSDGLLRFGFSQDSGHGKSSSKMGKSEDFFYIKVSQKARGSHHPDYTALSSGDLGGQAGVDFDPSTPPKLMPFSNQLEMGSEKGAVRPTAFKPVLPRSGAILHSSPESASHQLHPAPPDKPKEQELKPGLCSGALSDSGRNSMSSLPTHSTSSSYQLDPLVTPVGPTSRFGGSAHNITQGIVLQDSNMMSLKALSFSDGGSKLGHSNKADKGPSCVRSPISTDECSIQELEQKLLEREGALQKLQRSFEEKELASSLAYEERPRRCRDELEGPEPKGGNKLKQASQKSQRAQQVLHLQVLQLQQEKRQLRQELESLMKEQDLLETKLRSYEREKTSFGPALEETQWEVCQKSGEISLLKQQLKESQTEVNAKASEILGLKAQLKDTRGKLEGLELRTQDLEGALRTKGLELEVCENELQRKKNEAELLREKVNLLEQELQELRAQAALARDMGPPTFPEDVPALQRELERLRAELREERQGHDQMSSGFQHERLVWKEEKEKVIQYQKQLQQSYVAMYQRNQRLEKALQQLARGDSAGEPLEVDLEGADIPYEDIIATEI
Chain of UniProt P48059 (P48059 whole entry, looked up): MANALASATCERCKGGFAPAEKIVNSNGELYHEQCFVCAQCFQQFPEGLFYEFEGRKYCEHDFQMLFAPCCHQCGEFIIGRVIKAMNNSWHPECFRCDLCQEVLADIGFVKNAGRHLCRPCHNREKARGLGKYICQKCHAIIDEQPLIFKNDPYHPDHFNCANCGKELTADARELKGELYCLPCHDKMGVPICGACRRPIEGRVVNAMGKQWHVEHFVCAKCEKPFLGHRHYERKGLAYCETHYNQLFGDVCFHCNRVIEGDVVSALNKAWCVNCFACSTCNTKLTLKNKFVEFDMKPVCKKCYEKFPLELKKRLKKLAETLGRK
Chain of UniProt O95297 (O95297 whole entry, looked up): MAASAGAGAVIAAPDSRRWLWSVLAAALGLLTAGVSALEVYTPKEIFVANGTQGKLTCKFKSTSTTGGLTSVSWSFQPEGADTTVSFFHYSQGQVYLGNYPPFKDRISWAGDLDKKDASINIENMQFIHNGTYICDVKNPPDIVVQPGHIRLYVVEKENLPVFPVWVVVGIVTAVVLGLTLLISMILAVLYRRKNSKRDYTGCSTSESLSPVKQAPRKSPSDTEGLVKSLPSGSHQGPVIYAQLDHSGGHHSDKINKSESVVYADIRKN
Chain of UniProt A9UHW6 (A9UHW6 whole entry, looked up): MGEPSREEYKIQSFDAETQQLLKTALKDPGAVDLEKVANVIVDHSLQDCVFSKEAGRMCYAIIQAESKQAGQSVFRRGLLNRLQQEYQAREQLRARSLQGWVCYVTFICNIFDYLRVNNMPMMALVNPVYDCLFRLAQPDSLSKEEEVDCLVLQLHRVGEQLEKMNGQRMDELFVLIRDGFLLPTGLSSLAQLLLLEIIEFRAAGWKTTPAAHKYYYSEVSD

Target | log2 fold change [1] | log2 fold change [2] | log2 fold change [3] | log2 fold change [4] | log2 fold change [5]
MLXIP (UniProt Q9HAP2) | -0.063 | 0.005 | 0.018 | 0.031 | -0.025
MBD2 (UniProt Q9UBB5) | 0.042 | 0.008 | -0.028 | 0.065 | 0.027
LIMK1 (UniProt P53667) | 0.007 | -0.015 | -0.07 | -0.024 | 0.007
KIFC3 isoform 6 (UniProt Q9BVG8) | 0.023 | 0.016 | -0.178 | -0.21 | -1.16 (active)
MAT2B (UniProt Q9NZL9) | -0.008 | 0.014 | -0.044 | -0.003 | -0.002
KRR1 (UniProt Q13601) | 0.019 | -0.017 | 0.005 | 0.062 | 0.035
LUC7L (UniProt Q9NQ29) | 0.011 | 0.013 | 0.006 | 0.003 | 0.055
LSM8 (UniProt O95777) | -0.057 | -0.012 | 0.017 | -0.004 | -0.029
MRPL19 (UniProt P49406) | 0.017 | -0.064 | 0.011 | -0.065 | 0.019
METTL2A (UniProt Q96IZ6) | 0.003 | -0.004 | 0.046 | 0 | 0.106
MAD2L2 (UniProt Q9UI95) | -0.032 | -0.006 | -0.018 | -0.085 | 0.096
MAPK9 (UniProt P45984) | -0.021 | 0.013 | 0.045 | -0.071 | 0.033
MARK3 (UniProt P27448) | 0.02 | 0.069 | 0.118 | -0.06 | 0.053
KIF11 (UniProt P52732) | 0.008 | -0.001 | 0.006 | -0.002 | 0
MITD1 (UniProt Q8WV92) | -0.036 | -0.038 | -0.015 | -0.026 | 0.117
LAS1L (UniProt Q9Y4W2) | -0.002 | 0 | -0.023 | 0.02 | -0.026
KRI1 (UniProt Q8N9T8) | 0.053 | 0.043 | 0.027 | -0.048 | -0.039
MIF4GD isoform 3 (UniProt A9UHW6) | -0.046 | -0.033 | 0.005 | -0.051 | -0.029
MBOAT2 (UniProt Q6ZWT7) | -0.011 | 0 | 0.121 | -0.022 | -0.017
MANEA (UniProt Q5SRI9) | 0.146 | -0.009 | 0.044 | 0.029 | -0.161
MBTPS1 (UniProt Q14703) | -0.317 (active) | 0.141 | 0.079 | -0.063 | 0.017
MINK1 (UniProt Q8N4C8) | 0.069 | 0.092 | -0.149 | -0.066 | 0.086
KIF4B (UniProt Q2VIQ3) | 0.035 | 0.009 | -0.02 | 0.029 | 0.013
MPZL1 (UniProt O95297) | 0.056 | 0.006 | -0.068 | -0.042 | 0.125
LZTS1 (UniProt Q9Y250) | -0.082 | 0.049 | 0.065 | -0.628 | 0.324
MCCC1 (UniProt Q96RQ3) | -0.063 | 0.015 | 0.046 | 0.002 | 0.059
KLC1 isoform 6 (UniProt Q07866) | 0.001 | 0.014 | 0.027 | 0.001 | 0.033

Target | log2 fold change [1] | log2 fold change [2] | log2 fold change [3] | log2 fold change [4] | log2 fold change [5]
MORF4L1 isoform 2 (UniProt Q9UBU8) | 0.012 | -0.03 | -0.029 | -0.041 | -0.035
MOSPD2 (UniProt Q8NHP6) | -0.024 | 0.029 | 0.047 | -0.078 | -0.013
LPCAT1 (UniProt Q8NF37) | -0.071 | 0.056 | 0.066 | 0 | -0.115
MAPKAPK2 (UniProt P49137) | 0.043 | 0.008 | -0.053 | 0.004 | -0.051
MACROD1 (UniProt Q9BQ69) | 0.048 | 0.022 | 0.004 | 0.049 | 0.075
LLGL1 (UniProt Q15334) | 0.038 | 0.052 | 0.024 | -0.056 | 0.074
MLLT11 (UniProt Q13015) | 0.007 | -0.048 | 0.109 | -0.037 | 0.003
MAPK14 (UniProt Q16539) | 0.007 | 0.024 | 0.034 | -0.04 | -0.015
MRPL46 (UniProt Q9H2W6) | 0.022 | -0.012 | 0.021 | 0.026 | 0.199
LYRM4 (UniProt Q9HD34) | -0.03 | 0.074 | 0.077 | 0.006 | 0.004
LIMS1 isoform 3 (UniProt P48059) | -0.006 | 0.006 | -0.026 | 0.037 | -0.057
KIFC1 (UniProt Q9BW19) | 0.046 | -0.008 | 0.122 | 0.021 | 0.029
LAP3 (UniProt P28838) | -0.043 | 0.021 | -0.139 | -0.056 | -0.285
MAP2K7 isoform 4 (UniProt O14733) | -0.072 | -0.261 | -0.038 | 0.066 | 0.079
KIF4A (UniProt O95239) | -0.042 | 0.012 | 0.035 | 0.06 | 0.005
MAPK14 isoform 2 (UniProt Q16539) | 0.008 | -0.053 | 0.014 | -0.028 | 0.154
LRPPRC (UniProt P42704) | -0.067 | 0.043 | 0.049 | 0.039 | 0.122
LIG3 (UniProt P49916) | -0.003 | -0.018 | -0.014 | -0.035 | 0.021
KSR1 (UniProt Q8IVT5) | -0.081 | -0.024 | 0.035 | 0.035 | 0.242 (active)
MAP1S (UniProt Q66K74) | 0.029 | 0.011 | 0.021 | 0.019 | 0.018
MOCS3 (UniProt O95396) | -0.056 | -0.019 | 0.278 | 0.025 | -0.176
MORC3 (UniProt Q14149) | 0.013 | 0 | 0.003 | 0.013 | 0.012
KPNA2 (UniProt P52292) | -0.016 | 0.027 | 0.035 | 0.003 | 0.06
MAPK8 isoform 3 (UniProt P45983) | -0.01 | 0.03 | 0.004 | 0.071 | -0.026
LARP4B (UniProt Q92615) | 0.031 | -0.034 | 0.002 | 0.03 | -0.037
KNOP1 (UniProt Q1ED39) | 0.078 | 0.029 | 0.177 | -0.162 | 0.032
